# Reference: PubChem BioAssay (Tox21)
# “And” between values parts separate entries of the source, which are not always exact repeats. Equal values may be shown once. Values without a mark were called inactive. Inconclusive results are not listed. Entries that show only a call come without a potency. The source made the active and inactive calls. Unless noted, the call rests on the fitted dose curve; in most records, active means well fitted curve in the direction sought with a large enough effect in the repeat runs; inconclusive means weak or mixed curves; inactive means flat fitted curve, though single readings scatter.
# Columns and labels:
# [1] = qHTS assay to test for compound auto fluorescence at 535 nm (green) in HEK293 cells (AID 720680)
# [2] = qHTS assay to test for compound auto fluorescence at 460 nm (blue) in HEK293 cell free culture (AID 720681)
# In short: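 Test compounds were pinned into cell-free culture medium (DMEM with 10% FBS) and fluorescence was read directly at Ex/Em 405/460 nm. Signals were expressed as fluorescence equivalents of triamterene, with DMSO vehicle as control.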
# [3] = qHTS assay to test for compound auto fluorescence at 535 nm (green) in HEK293 cell free culture (AID 720682)
# In short: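 Cell-free medium (DMEM, 10% FBS) receives compound or DMSO by pintool. Plate read directly at Ex 485/Em 535 nm. Signal converted to fluorescein equivalency.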
# [4] = qHTS assay to test for compound auto fluorescence at 590 nm (red) in HEK293 cell free culture (AID 720683)
# In short: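 Tox21 10K library compounds were pinned into cell-free DMEM with 10% FBS and fluorescence was read at excitation 540 nm. Activity is expressed as Rose Bengal sodium equivalency.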
# [5] = qHTS assay to test for compound auto fluorescence at 590 nm (red) in HepG2 cell free culture (AID 720684)
# In short: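 Measured in medium alone (MEM containing 10% FBS) following pintool addition of compound; emission at 590 nm with 540 nm excitation, referenced to Rose Bengal sodium.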
# [6] = qHTS assay to test for compound auto fluorescence at 460 nm (blue) in HepG2 cell free culture (AID 720685)
# In short: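 Compound (23 nL) or DMSO pinned into cell-free MEM with 10% FBS; blue fluorescence read at 405/460 nm excitation/emission, expressed as auto-fluorescence equivalency to triamterene.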
# [7] = qHTS assay to test for compound auto fluorescence at 535 nm (green) in HepG2 cell free culture (AID 720686)
# [8] = qHTS assay to test for compound auto fluorescence at 460 nm (blue) in HepG2 cells (AID 720687)
# In short: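 Cells (2,000/well in MEM with 10% FBS) attached overnight at 37 C, then were exposed to compound or DMSO for 1 hr at 37 C, 5% CO2. Fluorescence read at Ex/Em 405/460 nm, expressed as triamterene-equivalent signal.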
# [9] = molecular target: Glucocorticoid receptor (Homo sapiens) (UniProt P04150); assay: qHTS assay to identify small molecule agonists of the glucocorticoid receptor (GR) signaling pathway (AID 720691; active means well fitted activation curve with a large enough effect in the signal ratio in the repeat runs, not every such curve was filed as active; the % refers to the signal ratio); details: GR-bla HeLa, beta-lactamase reporter ratio, 18 h; activation: at 62.4 µM (top of the series)
# Glucocorticoid receptor (Homo sapiens), sequence (P04150 whole entry, looked up): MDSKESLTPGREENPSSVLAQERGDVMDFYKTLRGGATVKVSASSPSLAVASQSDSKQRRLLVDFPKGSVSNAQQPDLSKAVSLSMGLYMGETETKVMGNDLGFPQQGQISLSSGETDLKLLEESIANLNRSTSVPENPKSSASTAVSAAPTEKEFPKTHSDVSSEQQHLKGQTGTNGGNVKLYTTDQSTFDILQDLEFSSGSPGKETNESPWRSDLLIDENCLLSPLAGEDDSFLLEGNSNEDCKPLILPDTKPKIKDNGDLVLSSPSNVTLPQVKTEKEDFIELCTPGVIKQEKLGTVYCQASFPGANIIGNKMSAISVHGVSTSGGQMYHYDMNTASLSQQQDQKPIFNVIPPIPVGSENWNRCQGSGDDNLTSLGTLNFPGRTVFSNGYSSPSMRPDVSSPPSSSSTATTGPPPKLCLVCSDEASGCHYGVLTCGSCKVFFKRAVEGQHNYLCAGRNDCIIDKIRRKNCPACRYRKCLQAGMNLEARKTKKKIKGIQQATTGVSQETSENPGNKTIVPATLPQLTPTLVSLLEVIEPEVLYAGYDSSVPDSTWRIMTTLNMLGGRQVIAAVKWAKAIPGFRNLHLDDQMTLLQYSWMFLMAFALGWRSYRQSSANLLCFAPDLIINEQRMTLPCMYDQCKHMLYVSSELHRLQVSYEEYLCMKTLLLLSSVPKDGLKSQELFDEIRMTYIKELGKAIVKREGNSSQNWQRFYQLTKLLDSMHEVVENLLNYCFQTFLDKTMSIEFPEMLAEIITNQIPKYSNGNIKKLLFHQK
# In short: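 Agonist mode in a HeLa line carrying a GRE-controlled beta-lactamase reporter. Compounds act for 18 h at 37 C before a 2 h room-temperature FRET substrate step and fluorescence reading.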
# [10] = molecular target: Glucocorticoid receptor (Homo sapiens) (UniProt P04150); assay: qHTS assay to identify small molecule antagonists of the glucocorticoid receptor (GR) signaling pathway (AID 720692; active means well fitted inhibition curve with a large enough effect in the signal ratio in the repeat runs, not every such curve was filed as active; the % refers to the signal ratio; further: potency means the concentration at half of the fitted maximal effect)
# In short: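 Cells plated, rested 4 h at 37 C/5% CO2; compounds in DMSO pin-transferred; dexamethasone added to 5 nM final; 18 h at 37 C; B/G FRET substrate added, 2 h room temperature; fluorescence measured.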
compound,measurement,setting,value
Cc1cn[nH]c1,Potency,[1],inactive
same,Potency,[2],inactive
same,Potency,[3],inactive
same,Potency,[4],inactive
same,Potency,[5],inactive
same,Potency,[6],inactive
same,Potency,[7],inactive
same,Potency,[8],inactive
same,Potency,[9],inactive
same,Potency,[10],inactive
COc1cc(C(C)C)c2c(c1)S(=O)(=O)N(COc1cc(=O)n3cccc(OCCN4CCCCC4)c3n1)C2=O,"fluorescence, % of fluorescein",[1],-0.188% [at 18.6 µM]
same,"fluorescence, % of fluorescent control",[2],-0.0582% [at 18.6 µM]
same,activity change,[3],"-0.182% [at 18.6 µM, active compounds read high]"
same,"fluorescence, % of fluorescent control",[4],0.355% [at 18.6 µM]
same,"fluorescence, % of Rose Bengal",[5],-0.164% [at 18.6 µM]
same,"fluorescence, % of fluorescent control",[6],-0.155% [at 18.6 µM]
same,"fluorescence, % of fluorescein control",[7],-0.0973% [at 18.6 µM]
same,"fluorescence, % of fluorescent control",[8],0.0401% [at 18.6 µM]
same,Potency,[10],10.4 µM (active)
CCCC(CC)CCCCCCCN (stereo not given),Potency,[1],inactive
same,Potency,[2],inactive
same,Potency,[3],inactive
same,Potency,[4],inactive
same,Potency,[5],inactive
same,Potency,[6],inactive
same,Potency,[7],inactive
same,Potency,[8],inactive
same,Potency,[9],inactive
same,Potency,[10],inactive
C/C=C/C(=O)Oc1c(CCCCCC(C)C)cc([N+](=O)[O-])cc1[N+](=O)[O-],Potency,[1],inactive
same,Potency,[2],inactive
same,Potency,[3],inactive
same,Potency,[4],inactive
same,Potency,[5],inactive
same,Potency,[6],inactive
same,Potency,[7],inactive
same,Potency,[8],inactive
same,Potency,[10],3.09 µM (active)
O=C(c1ccccc1)c1cc(Cl)ccc1O,Potency,[1],inactive
same,Potency,[2],inactive
same,Potency,[3],inactive
same,Potency,[4],inactive
same,Potency,[5],inactive
same,Potency,[6],inactive
same,Potency,[7],inactive
same,Potency,[8],inactive
same,Potency,[9],inactive
same,Potency,[10],inactive
NCCCCCCNCCCCCCN,Potency,[1],inactive
same,Potency,[2],inactive
same,Potency,[3],inactive
same,Potency,[4],inactive
same,Potency,[5],inactive
same,Potency,[6],inactive
same,Potency,[7],inactive
same,Potency,[8],inactive
same,Potency,[9],inactive
same,Potency,[10],inactive
CC(=O)Oc1ccc(C2(c3ccc(OC(C)=O)cc3)C(=O)Nc3ccccc32)cc1,Potency,[1],inactive
same,Potency,[2],inactive
same,Potency,[3],inactive
same,Potency,[4],inactive
same,Potency,[5],inactive
same,Potency,[6],inactive
same,Potency,[7],inactive
same,Potency,[8],inactive
same,Potency,[9],inactive
same,Potency,[10],16.9 µM (active) and 26.8 µM (active)
Nc1cc(Cl)c([N+](=O)[O-])cc1O,Potency,[1],inactive
same,Potency,[2],inactive
same,Potency,[3],inactive
same,Potency,[4],inactive
same,Potency,[5],inactive
same,Potency,[6],inactive
same,Potency,[7],inactive
same,Potency,[8],inactive
same,Potency,[9],inactive
same,Potency,[10],inactive
CCN(CC)CCOC(=O)C1(C2CCCCC2)CCCCC1,Potency,[1],inactive
same,Potency,[2],inactive
same,Potency,[3],inactive
same,Potency,[4],inactive
same,Potency,[5],inactive
same,Potency,[6],inactive
same,Potency,[7],inactive
same,Potency,[8],inactive
same,Potency,[9],inactive
same,Potency,[10],inactive
C=CC(=O)OCC(O)COc1ccccc1 (stereo not given),Potency,[1],inactive
same,Potency,[2],inactive
same,Potency,[3],inactive
same,Potency,[4],inactive
same,Potency,[5],inactive
same,Potency,[6],inactive
same,Potency,[8],inactive
Oc1ccc(-c2ccc(O)cc2)cc1,Potency,[1],inactive
same,Potency,[2],inactive
same,Potency,[3],inactive
same,Potency,[4],inactive
same,Potency,[5],inactive
same,Potency,[6],inactive
same,Potency,[8],inactive
same,Potency,[9],inactive
CCN(CC)CCSC(=O)C(c1ccccc1)c1ccccc1,Potency,[1],inactive
same,Potency,[2],inactive
same,Potency,[3],inactive
same,Potency,[4],inactive
same,Potency,[5],inactive
same,Potency,[6],inactive
same,Potency,[8],inactive
same,Potency,[9],inactive
same,Potency,[10],19 µM (active) and 10.7 µM (active)
COC(=O)CC(C)CCC=C(C)C (stereo not given),Potency,[1],inactive
same,Potency,[2],inactive
same,Potency,[3],inactive
same,Potency,[4],inactive
same,Potency,[5],inactive
same,Potency,[6],inactive
same,Potency,[8],inactive
same,Potency,[9],inactive
same,Potency,[10],inactive
CCCCCCCCCCCCCCNCCO,Potency,[1],inactive
same,Potency,[2],inactive
same,Potency,[3],inactive
same,Potency,[4],inactive
same,Potency,[5],inactive
same,Potency,[6],inactive
same,Potency,[8],inactive
COCC(=O)O[C@]1(CCN(C)CCCc2nc3ccccc3[nH]2)CCc2cc(F)ccc2[C@@H]1C(C)C,Potency,[1],inactive
same,Potency,[2],inactive
same,Potency,[3],inactive
same,Potency,[4],inactive
same,Potency,[6],inactive
same,Potency,[7],inactive
same,Potency,[8],inactive
O=C(O)CCn1c2c(c3ccccc31)C[C@H](NS(=O)(=O)c1ccc(F)cc1)CC2,Potency,[1],inactive
same,Potency,[2],inactive
same,Potency,[3],inactive
same,Potency,[4],inactive
same,Potency,[5],inactive
same,Potency,[6],inactive
same,Potency,[8],inactive
CO[C@H]1C=CO[C@@]2(C)Oc3c(C)c(O)c4c(O)c(cc(O)c4c3C2=O)NC(=O)/C(C)=C\C=C/[C@H](C)[C@H](O)[C@@H](C)[C@@H](O)[C@@H](C)[C@H](OC(C)=O)[C@@H]1C,Potency,[1],inactive
same,Potency,[2],inactive
same,Potency,[3],inactive
same,Potency,[4],inactive
same,Potency,[5],inactive
same,Potency,[6],inactive
same,Potency,[8],inactive
O=C1OC(OC(=O)c2cccnc2Nc2cccc(C(F)(F)F)c2)c2ccccc21 (stereo not given),Potency,[1],inactive
same,Potency,[2],inactive
same,Potency,[3],inactive
same,Potency,[4],inactive
same,Potency,[5],inactive
same,Potency,[6],inactive
same,Potency,[8],inactive
same,Potency,[9],inactive
same,Potency,[10],inactive
CCCN(CCc1cccs1)[C@H]1CCc2c(O)cccc2C1,Potency,[1],inactive
same,Potency,[2],inactive
same,Potency,[3],inactive
same,Potency,[4],inactive
same,Potency,[5],inactive
same,Potency,[6],inactive
same,Potency,[8],inactive
same,Potency,[9],inactive
same,Potency,[10],inactive
CCCCOC(=O)C(C)CC (stereo not given),Potency,[1],inactive
same,Potency,[2],inactive
same,Potency,[3],inactive
same,Potency,[4],inactive
same,Potency,[5],inactive
same,Potency,[6],inactive
same,Potency,[8],inactive
same,Potency,[9],inactive
